According to the OligoGym collection:

What follows are sequences tested against S100P (assay: pooled miR-30 sensor sort-seq; sequence = guide strand). Conditions: shRNA.
Further: reference of the scale not given here.

Sequence	sensor-assay potency score (higher = more potent)
TCCATTGGCGTCCAGGTCCTTG	-1.46
TGTCTTTTCCACTCTGCAGGAA	-0.419
TTGCCAACAAACACTTTTGGGA	-0.0452
TACATGAGCAGGCTCAGCCTAG	-0.833
TTCCACTCTGCAGGAAGCCTGG	-1.03

Each sequence was assayed against SACS in the same assay as above. Conditions: shRNA.

Sequence	sensor-assay potency score (higher = more potent)
TTTCACAATAACATGTCTCATG	-0.427
TTTTAGATTAGTCTGCTGCAGA	-0.586
TTCATAAACAAGTCTTTGCGGG	-0.207
TAGAGTATCAACAACAATGTCA	0.305
TTTCTGACAGCTGAACTCCTAC	-0.234
ATAACTTTGCAACTCGTCCTTC	0.248
TAAAATATCATCTTTTGCCATA	-0.814
TTTCCAACCATCTTCTACCATC	-0.995
TTGACTTTACCAATCTACCATC	-1.12
TTTGAGAGTAAGTCTGTCCGGC	0.448
TTTTCTGTGACAACTCATCTGA	0.17

The sequences below were run against SAMD10 in the same assay as above. Conditions: shRNA.

Sequence	sensor-assay potency score (higher = more potent)
TAGTGGTCAGAGTACAGCCGGC	-1.02
TTGTGCCACATTTTGTCTCTGG	-0.0935
TTACTTCTCATGAATAGAGGGG	0.161
ATGCTCTCAGCTGACACCGTGT	-1.22
TAAATAAACAGACTCCCTGGGA	-0.205
TAGACGAGGTAGTTGTGGGGAC	-0.47
TTGTGGGGACAGTGCTTCTTGA	-1.41
TAAATAATGATGAAAGTGCTTG	-0.363
TGCTTCTTGAGCCACTTGCAGA	-1.33
TATGGTACAGGCCATAGTGGTC	-1.37
TGCAGGAGCTTGATTGGCCTGC	-1.14
ATAGTGGTCAGAGTACAGCCGG	-1.22

The sequences below were run against SAMD3 in the same assay as above. Conditions: shRNA.

Sequence	sensor-assay potency score (higher = more potent)
TTCTCCACCAACCAACTGCAGA	-1.35
TTGTTTCACATTTCTTCTCTGT	0.377
TTCAACATGTCTTCATCTGTGT	0.839
TTGAAATCTATGAACTAGCTCT	0.87
TTAACTTCCAACACAGGTGTGG	0.183
TTGCTCATCATCTTCTATGGGT	0.349
TAAAACATAGGACTTCGTCCAC	0.0328
TTCTGCTCTGCTAACATGCATT	-1.16
TAAATCCATCAGAACAGCCTGG	-0.235
TGTAACACAGTCGTCCACCTTT	-0.369
TTTTTCTCCACCAACCAACTGC	-0.0677
